From PubChem
HCMV antiviral – qHTS Assay for inhibitors of the human cytomegalovirus (HCMV). 410,000 compounds, 4.5% hits. AID 1259415, 2018. HFF cells, HCMV-luciferase reporter, 72 h; active compounds read low. activity change, negative = inhibition, % at 57.5 µM; in the data active = activity change below about -60%; inconclusive = no clear call, values can overlap the other calls; inactive = above about -39%
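Two-dose cell screen: HFF monolayers treated with compounds and infected with luciferase-expressing HCMV at 1 PFU/cell, 72 h at 37C, then lysed for luciferase measurement.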
FMDV inh – High Throughput Screening for Foot and Mouth Disease Virus Antivirals | 410,000 compounds, 1.2% hits | FMDV antiviral cell-based qHTS | Potency, µM (doses to about 57.9 µM), inactives show at the highest dose activity change, negative = inhibition, usual class: inhibitors; calls by dose curve; tested in HEK293T cells; note: read-out not given here; potency is the fitted concentration of half-maximal effect; nearly all actives have a fitted effect of over 45% in size
VACV Venus inh – qHTS for Stage-Specific Inhibitors of Vaccinia Orthopoxvirus: Venus Reporter Primary qHTS. Vaccinia virus Venus reporter expression, fluorescence. Potency, µM (titrated, usually from 36.5 µM), for the others: at the top dose activity change, negative = inhibition, hits mostly inhibitors. 330,000 compounds, 0.46% hits; calls by dose curve; tested in A549 cells; note: potency is the fitted concentration of half-maximal effect; nearly all actives have a fitted effect of over 30% in size
Lassa entry inh – qHTS for Inhibitors of binding or entry into cells for Lassa Virus; 300,000 compounds, 1.2% hits; Lassa virus pseudotype entry inhibition, cell reporter; Potency, µM (highest dose often 37.9 µM), inactives show at the top dose activity change, negative = inhibition, most hits filed as inhibitors; AID 540256, 2011; calls by dose curve; tested in HEK293 cells; note: potency is the fitted concentration of half-maximal effect; nearly all actives have a fitted effect of over 50% in size
Marburg entry inh – qHTS for inhibitors of binding or entry into cells for Marburg Virus. 300,000 compounds, 1.8% hits. Marburg virus pseudotyped entry inhibition, cell reporter. AID 540276, 2011. Potency, µM (titrated, usually from 37.8 µM), for inactives: top-dose activity change, negative = inhibition, usual class: inhibitors; calls by dose curve; tested in HEK293 cells; note: potency is the fitted concentration of half-maximal effect
Vaccinia mCherry – qHTS for Stage-Specific Inhibitors of Vaccinia Orthopoxvirus: mCherry Reporter Primary qHTS. 310,000 compounds, 0.63% hits. Vaccinia virus mCherry reporter infection, fluorescence. Potency, µM (highest dose often 36.5 µM), for inactives: at the top dose activity change, negative = inhibition, most hits filed as inhibitors; calls by dose curve; tested in A549 cells; note: potency is the fitted concentration of half-maximal effect; nearly all actives have a fitted effect of over 35% in size
* = called active by the depositor; i = inactive; u = inconclusive; x = not tested or not shown; [ ] = remark or other dose. An excerpt weighted towards active compounds, which were near 6.5% of everything screened. % is set by controls: 0 for no effect and ±100 for the full control effect.

SMILES	HCMV antiviral	FMDV inh	VACV Venus inh	Lassa entry inh	Marburg entry inh	Vaccinia mCherry
CCOC(=O)C1CCCN(C(=O)c2cc(Nc3ccc(OC)cc3OC)nc3ccccc23)C1 (stereo not given)	124.7	-15.2%	x	u	-17.4%	x
CCn1c(-c2ccccc2F)nc2cc(NC(C)=O)cc(C(=O)N3CCCCC3c3nccn3C)c21 (stereo not given)	x	-0.9%	20.1%	x	x	19.0%
Cc1cccc(NC(=O)c2ccc3ccccc3n2)c1C	139.6	8.6%	-10.3%	10µM*	u	-4.6%
CC(C)c1ccc(Nc2c(-c3ccccn3)nc3ccccn23)cc1	-87.0*	u	u	u	u	11.2µM*
Oc1c(Br)cc(Br)cc1/C=N/Nc1ccc(Cl)nn1	-96.8*	1.3%	-7.1%	u	-1.2%[46.1 µM]	-13.0%
O=C(N/N=C/c1cc(Br)ccc1O)c1ccccc1Cl	-64.7*	0.9%	u	u	u	u
O=C(Nc1ccccc1N1CCOCC1)c1ccc(Br)o1	-62.9*	23.2%	x	-10.0%	-5.5%	x
O=C(Nc1ccccn1)c1ccc(S(=O)(=O)c2ccc(Cl)cc2)cc1	-63.6*	0.0%	-17.1%	u	-3.8%[46.1 µM]	-14.6%
C/C=C(/C(=C/C)c1ccc(O)cc1)c1ccc(O)cc1	-24.1	u	-20.9%	25.9µM*	-29.8%	-0.7%
O=C1CCN(CCc2ccccc2)CCN1[C@H](COc1ccccc1)c1ccccc1	65.7	u	-20.3%	x	x	u
Cc1ccc(C(=O)Nc2ccc(NC(=O)c3ccco3)c(C)c2)cc1	-27.4	8.2%	-6.8%	u	u	76.3%
COc1cc(=O)n2c(c1C(=O)NC(C)c1ccco1)CCN(Cc1ccnc3ccccc13)CC2 (stereo not given)	x	4.1%	-3.4%	x	x	-7.2%
Cc1cccc(C)c1Nc1c(-c2cccs2)nc2ncccn12	-3.8	-15.1%	2.7%	1.4%[46.1 µM]	u	-4.7%
COc1cccc2sc(NN)nc12	29.1	32.6%	-3.9%	22.5%	-0.8%[46.1 µM]	-15.2%
C[C@H]1COc2cccc(N3CCC[C@H]3CO)c2S(=O)(=O)N1	-12.6	-10.2%	1.5%	x	x	-4.7%
Cc1c(/C(O)=C2/C(=O)C(=O)N(CCN3CCOCC3)C2c2ccccn2)cnn1-c1ccccc1 (stereo not given)	-78.2*	1.41µM*	0.7%	u	u	-8.6%
CC1=C[C@@H](COCc2ccccc2)O[C@@]2(C1)C(=O)N(Cc1ccccc1C(F)(F)F)c1ccccc12	x	x	x	x	4.8%[14.2 µM]	x
CC1CCc2nc3sc4c(c3c(N)c2C1)CCCC4 (stereo not given)	28.1	-10.5%	u	-6.5%	u	i
COC(=O)[C@@H]1C[C@@]2(O)[C@@H](O)[C@@H](O)[C@@H](O)C[C@H]2N1Cc1cc(OC)cc(OC)c1	-99.6*	15.7%	-11.8%	x	x	i
Cc1ccc(NC(=O)N(C2CCCCC2)C(C)c2cccnc2)cc1C (stereo not given)	-68.5*	-4.1%	-11.0%	x	x	i
O=C(N/N=C/c1cc(Br)ccc1O)C(=O)Nc1ccccc1OC(F)(F)C(F)F	-105.3*	-27.7%	x	u	u	x
Cc1cc(C(F)(F)F)nn1CC(=O)NC[C@H]1CCCO1	x	x	x	x	2.9%	x
Cc1ccc(-c2noc(CCCC(=O)Nc3cccnc3)n2)cc1	-63.1*	u	u	u	u	-14.5%
Cc1cccc2cc(C#N)c(NCCNC(=O)COc3ccccc3)nc12	-23.0	-18.1%	x	x	x	x
Cc1ccc(-n2c(O)c(/C=N/Nc3ccc(S(=O)(=O)N4CCOCC4)cc3[N+](=O)[O-])c3ccccc3c2=O)c(C)c1	-97.6*	10µM*	-29.8%	u	u	i
SMILES	HCMV antiviral	FMDV inh	VACV Venus inh	Lassa entry inh	Marburg entry inh	Vaccinia mCherry
CC(=O)N(Cc1ccc(F)cc1)C1=C(NCCc2ccccc2)C(=O)c2ccccc2C1=O	-99.8*	25.1µM*	3.16µM*	7.08µM*	u	2.82µM*
O=C(NCc1ccccn1)C1CCN(C2CCN(Cc3cccc(F)c3)CC2)CC1	3.4	-28.4%	-7.9%	x	x	-16.0%
Cc1occc1C(=O)N1CCCC(Nc2ccc(C(C)C)cc2)C1 (stereo not given)	-64.7*	0.0%	-22.7%	7.2%	u	-26.1%
COc1ccc(N2CCN(c3ncnc4c3nc3n4CCCCC3)CC2)cc1	-26.6	11.2µM*	u	-12.3%[46.1 µM]	x	u
C[C@]12c3[nH]c4ccccc4c3CCN1C(=O)C(CC(=O)NCC13CC4CC(CC(C4)C1)C3)C[C@@H]2C(=O)N1CCCCC1 (stereo not given in full)	-76.4*	-22.3%	-28.6%	x	x	u
COc1cc2ccccc2cc1C(=O)N1CCN(c2nc3ccc(F)cc3s2)CC1	-64.4*	u	-23.6%	-4.9%[46.1 µM]	x	-18.4%
Cc1cc(C)cc(NC(=O)C(Cc2ccccc2)NS(=O)(=O)c2ccc3c(c2)CCC(=O)N3)c1 (stereo not given)	-10.8	-23.7%	9.3%	2.7%[46.1 µM]	3.3%[46.1 µM]	-1.4%
O=C(CSc1nnc(-c2cccs2)n1-c1ccccc1)N1CCCc2ccccc21	-26.0	-16.5%	x	u	11.6µM*	x
COc1ccc(Oc2c(Cl)cnn(-c3ccc(F)cc3)c2=O)cc1	-39.8	0.0%	-8.2%	u	u	x
O=c1c2ccccc2ccc2ccccc12	-104.0*	7.0%	x	x	x	x
Cc1nc(N)sc1C(=O)Nc1ccccc1	103.5	21.8%	-2.8%	u	u	x
CC[C@@H](C)[C@H]1O[C@]2(CC[C@@H]1C)C[C@@H]1C[C@@H](C/C=C(\C)[C@@H](O[C@H]3C[C@H](OC)[C@@H](O[C@H]4C[C@H](OC)[C@@H](O)[C@H](C)O4)[C@H](C)O3)[C@@H](C)/C=C/C=C3\CO[C@@H]4[C@H](O)C(C)=C[C@@H](C(=O)O1)[C@]34O)O2	x	x	x	u	6.31µM*	x
Cc1ccc(C2=CC(c3ccc(N(C)C)cc3)n3nnnc3N2)cc1 (stereo not given)	-76.1*	-9.2%	-15.0%	x	x	u
CC(NS(=O)(=O)c1ccc2[nH]c(=O)c(=O)[nH]c2c1)C(=O)O (stereo not given)	-92.2*	-15.7%	-9.3%	-1.7%	16.2%	-1.4%
COc1ccccc1-n1nc(-c2ccccc2)c2cnc3c(F)cc(F)cc3c21	-1.7	-3.9%	-10.8%	-12.8%[46.1 µM]	-7.4%[46.1 µM]	-7.7%
O=C(Nc1ccc(N2CCOCC2)cc1)c1ccncc1	2.3	20.1%	-0.2%	3.9%	17.8%	x
CCn1c(SCC(=O)N/N=C/c2ccc(C)s2)nc2ccccc21	2.9	7.8%	-21.8%	-18.5%	2.59µM*	u
CCOc1ccccc1NC(=O)CCn1nc(C)c(S(=O)(=O)N2CCCCC2)c1C	-23.0	-7.1%	-9.4%	-14.6%[46.1 µM]	u	-13.6%
